Hit rate of the full screen: of about 1,300 compounds, about 140 (11%) were called active. The rule behind the calls is not given here. Not all results are given here. Results with a measured potency or affinity are listed apart.

Sequence of Prostaglandin E2 receptor EP2 subtype (Homo sapiens) (P43116 whole entry, looked up): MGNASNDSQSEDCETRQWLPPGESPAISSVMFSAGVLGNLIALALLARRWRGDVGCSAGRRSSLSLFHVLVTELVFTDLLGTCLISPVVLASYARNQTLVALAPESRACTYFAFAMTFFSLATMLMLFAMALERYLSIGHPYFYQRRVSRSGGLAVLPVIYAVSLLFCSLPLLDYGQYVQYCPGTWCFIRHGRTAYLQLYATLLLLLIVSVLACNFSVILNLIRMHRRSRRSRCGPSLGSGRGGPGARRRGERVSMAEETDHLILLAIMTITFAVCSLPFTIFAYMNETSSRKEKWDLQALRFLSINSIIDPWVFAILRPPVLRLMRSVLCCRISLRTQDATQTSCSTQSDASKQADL

The experiment concerns the target Prostaglandin E2 receptor EP2 subtype (Homo sapiens) (UniProt P43116). Nature of the experiment: EP2 receptor modulators, dose response, cell-based, human EP2, PGE2 EC50 shift (AID 1421). To be noted: EP2-expressing cells, PGE2 EC50 shift by compound; at 20 µM.
Regarding `Cc1ccccc1-n1c(Cn2c(=O)sc3ccccc32)nnc1SCC(=O)N1CCCC1`, the PGE2 EC50 with compound was 820 pM (inactive). For `Cc1cc(C)c2nc(N3CCCN(C(=O)c4ccco4)CC3)c(C#N)cc2c1`, the PGE2 EC50 with compound was 660 pM (inactive).

Take `COc1ccc(C2CC(c3cccs3)=NN2C(=O)c2ccc(Br)o2)cc1` (centres undefined): the PGE2 EC50 with compound was 710 pM (inactive).

Turning to `O=C1C2C3c4ccccc4C(c4ccccc43)C2c2nc3ccccc3n21` (centres undefined), the PGE2 EC50 with compound is 500 pM (inactive). The result for `COc1cc(C)c(NC(c2ccccc2)c2ccccc2)cc1OC` reads 740 pM (inactive); that for `c1ccc(-c2csc3ncnc(N4CCc5ccccc5C4)c23)cc1`, 280 pM (inactive); that for `O=C(O)CCCCCCCCCCCc1ccccc1`, 700 pM (inactive). In the case of `CCOC(=O)C(Cc1ccccc1)(NC(C)=O)C(=O)OCC` it was 1390 pM (inactive); in that of `O=c1c(O)c(-c2ccccc2)oc2ccc3occc3c12`, 430 pM (inactive); in that of `CCCCc1n[nH]c(=S)n1Cc1ccc(Cl)cc1`, 620 pM (inactive). In the case of `CCCCc1ccc(-n2c(Cc3cccs3)n[nH]c2=S)cc1` it was 600 pM (inactive); in that of `Cc1onc(-c2ccccc2)c1C(=O)N(Cc1ccco1)Cc1cccs1`, 490 pM (inactive).

`Cc1sc2ncnc(N(C)Cc3cccs3)c2c1C`: the PGE2 EC50 with compound was 780 pM (inactive). `COc1cccc2[nH]c3c(N4CCCCC4)ncnc3c12`: the PGE2 EC50 with compound was 54600 pM (inactive). In the case of `O=C(c1cc2sccc2n1Cc1ccc(F)cc1)N1CCCc2ccccc21` it was 270 pM (inactive); in that of `Cc1ccc(-c2nc3ccccc3nc2Cl)cc1`, 450 pM (inactive); in that of `CCOC(=O)c1c(NC(=O)CSC(=S)N(C)C)sc(C)c1C`, 550 pM (inactive). In the case of `CCCOP(=O)(OCCC)C(Nc1cccc(C(F)(F)F)c1)c1ccc(C)cc1` (centres undefined) it was 230 pM (inactive); in that of `CCOP(=O)(OCC)c1nc(-c2cccc3ccccc23)oc1NCc1ccccc1`, 310 pM (inactive). In the case of `CCOP(=O)(OCC)c1nc(-c2cccc3ccccc23)oc1NCCc1ccc(OC)cc1` it was 720 pM (inactive); in that of `CCOC(=O)c1c(NC(=O)CN2C(=O)NC3(CCCCCC3)C2=O)sc(C)c1-c1ccc(C)cc1`, 740 pM (inactive).

`CCOP(=O)(OCC)c1nc(-c2ccc(C)cc2)oc1NCc1ccccc1`: the PGE2 EC50 with compound was 460 pM (inactive). In the case of `Cc1ccccc1Nc1c(-c2ccccn2)nc2ccccn12` it was 670 pM (inactive). The result for `COC(=O)c1cc2ccsc2n1Cc1ccccc1F` reads 490 pM (inactive); that for `CSc1nc(Sc2ccccc2Cl)c2ccccc2n1`, 410 pM (inactive). In the case of `CCOC(=O)c1ccccc1NC(=O)CSc1ncc(C(=O)OCC)c(N)n1` it was 550 pM (inactive); in that of `Cc1ccc(S(=O)(=O)n2c3ccc(F)cc3c3nc(C)sc32)cc1`, 200 pM (inactive); in that of `C=CCn1c(SCC(N)=O)nc(C)cc1=O`, 820 pM (inactive). On to `C=CCn1c(SCc2c(C)noc2C)nc2sc(C)c(C)c2c1=O`, for which the PGE2 EC50 with compound is 570 pM (inactive). Consider `CC(=O)Nc1ccc(C2=NN(c3ccccc3)C(c3cccs3)C2)cc1` (centres undefined), for which the PGE2 EC50 with compound is 320 pM (inactive). `CCCCCn1c(CN2CCN(c3cc(Cl)ccc3C)CC2)nc2c1c(=O)[nH]c(=O)n2C`: the PGE2 EC50 with compound was 1940 pM (inactive).

Regarding `Brc1ccc(Cn2c(-c3cncs3)nc3ccccc32)cc1`, the PGE2 EC50 with compound was 430 pM (inactive). The result for `CCn1c2ccccc2c2cc(/C=N/n3c(C)nnc3C)ccc21` reads 40 pM (inactive). Turning to `Cc1ccccc1OCc1nc2ccccc2c(=O)n1/N=C/c1ccco1`, the PGE2 EC50 with compound was 610 pM (inactive).

Turning to `CN(c1ccccc1)C1CCCCC1NS(=O)(=O)c1ccc(Cl)cc1` (centres undefined), the PGE2 EC50 with compound is 380 pM (inactive). Consider `N#CCSc1nc2c(c(C3CC=CCC3)c1C#N)CCC2` (centres undefined), for which the PGE2 EC50 with compound is 500 pM (inactive). The result for `CSc1ccccc1NC(=O)COc1ccc(Cl)cc1C` reads 350 pM (inactive); that for `CN(CC(=O)Nc1ccccc1-c1ccccc1)Cc1ccccc1Cl`, 600 pM (inactive); that for `C(=N\N1CCN(C2c3ccccc3-c3ccccc32)CC1)/c1cccnc1`, 430 pM (inactive).

Consider `COC(=O)c1c(NC(NC(=O)C(C)C)C(Cl)(Cl)Cl)sc2c1CCCC2` (centres undefined), for which the PGE2 EC50 with compound was 510 pM (inactive). The result for `N/C(CSc1nc(-c2ccccc2)c(-c2ccccc2)o1)=N\O` reads 370 pM (inactive). The result for `O=C(O)CSc1cc(-c2ccccc2)nc2ccccc12` reads 1190 pM (inactive). In the case of `C=CCC(=O)OCCCCCCOc1ccc(C(=O)O)cc1` it was 730 pM (inactive); in that of `CC(C)Oc1ccc(/C=C(/NC(=O)c2ccccc2)C(=O)NCCC(=O)O)cc1`, 980 pM (inactive); in that of `Cc1ccc(C(=O)OCC(=O)Nc2ccccc2Sc2ccccc2)cc1C`, 260 pM (inactive). For `CN(/N=C/C=C/c1ccccc1)C1=NS(=O)(=O)c2ccccc21`, the PGE2 EC50 with compound is 140 pM (inactive). The result for `CCC(C)(C)n1nnnc1C(c1ccncc1)N1CCC(Cc2ccccc2)CC1` (centres undefined) reads 1270 pM (inactive); that for `CC1=CC(C)(C)N(S(=O)(=O)c2ccc(C)cc2)c2cc(C)ccc21`, 390 pM (inactive). In the case of `CC1(c2cc([N+](=O)[O-])cc([N+](=O)[O-])c2)CC(C)(C)N(C(=O)c2ccccc2)c2ccccc21` (centres undefined) it was 350 pM (inactive). The result for `CCOP(=O)(OCC)c1nc(-c2ccccc2)oc1NCc1ccccc1` reads 360 pM (inactive).

As for `O=C(O)c1cccc(NN=C2c3ccccc3-c3ccccc32)c1`, the PGE2 EC50 with compound was 740 pM (inactive). The result for `O=c1c2oc3ccccc3c2[nH]c(=S)n1-c1ccccc1` reads 1480 pM (inactive); that for `CN=C1CC(SC)=C1c1ccc(C)cc1`, 2680 pM (inactive); that for `Cc1cc(O)c(C=O)c2c1C(=O)Oc1c(C)c(O)c3c(c1O2)C(O)OC3=O` (centres undefined), 420 pM (inactive). Consider `O=C(NNc1ccc([N+](=O)[O-])cc1[N+](=O)[O-])C1C2CCCCC21` (centres undefined), for which the PGE2 EC50 with compound was 1490 pM (inactive). Take `CCOC(=O)C1=C(C)N(C)C(C)=C(C(=O)OCC)C1c1ccsc1`: the PGE2 EC50 with compound is 710 pM (inactive). `O=C(Oc1ccc(-c2nccc(-c3ccccn3)n2)cc1)c1cccc(C(F)(F)F)c1`: the PGE2 EC50 with compound is 1380 pM (inactive). In the case of `FC(F)(F)c1cccc(-c2cc3ccccc3nc2N2CCCC2)c1` it was 540 pM (inactive). The result for `CCCCOc1cc(C)nc(NCc2ccccc2)n1` reads 310 pM (inactive). The result for `COc1cnc(SCc2c(Cl)cccc2Cl)nc1Cl` reads 180 pM (inactive); that for `COC(=O)CSc1nc2c(c(C3CC=CCC3)c1C#N)CCC2` (centres undefined), 610 pM (inactive). For the compound `Cn1c(=O)c2c(nc(CN3CCN(c4ccccc4)CC3)n2Cc2c(F)cccc2Cl)n(C)c1=O`, the PGE2 EC50 with compound was 370 pM (inactive).

In the case of `CCn1c(=NC(=O)c2ccc(S(=O)(=O)N3CCOCC3)cc2)sc2cccc(OC)c21`, the PGE2 EC50 with compound is 1760 pM (inactive). The result for `Cn1c(=O)c2c(nc(SCC(=O)N3CCc4ccccc4C3)n2C)n(C)c1=O` reads 760 pM (inactive); that for `COc1cccc(N=c2oc3c(C)ncc(CO)c3cc2C(=O)Nc2ccccc2OC)c1`, 960 pM (inactive); that for `COc1cc2ccccc2cc1C(=O)NC(=S)Nc1cc(C(=O)O)ccc1C`, 58100 pM (inactive). The result for `Cc1cc2cc3c(cc2nc1SCC(=O)OC(C)C)OCO3` reads 210 pM (inactive); that for `Cc1cc(SCC(=O)c2ccccc2)nc2ccccc12`, 1190 pM (inactive). Turning to `C=CCSc1nc(N(CC)CC)c2sccc2n1`, the PGE2 EC50 with compound is 610 pM (inactive). The result for `O=c1c2ccccc2n(Cc2ccc(Cl)cc2)c(=O)n1Cc1ccco1` reads 380 pM (inactive); that for `Cc1cccc(Cn2c(=O)n(Cc3ccco3)c(=O)c3ccccc32)c1`, 310 pM (inactive); that for `CCOC(=O)c1sc2nccc(N(C)C)c2c1N=CNOCc1ccccc1`, 210 pM (inactive). In the case of `c1ccn(-c2ncnc3sc4c(c23)CCCC4)c1` it was 380 pM (inactive).

As to `CSc1nnc2c3ccccc3c3ccccc3c2n1`, the PGE2 EC50 with compound is 240 pM (inactive). As to `Fc1ccccc1Nc1nc2c(s1)CCc1ccccc1-2`, the PGE2 EC50 with compound is 260 pM (inactive).

In the case of `C=C[C@@](C)(O)CCC1C(=C)C[C@H](O)C2C(C)(C)CCCC12C` (some centres undefined), the PGE2 EC50 with compound was 590 pM (inactive). The result for `CCOC(=O)CSc1nc(Cc2ccccc2)nc2ccccc12` reads 350 pM (inactive); that for `COC(=O)CSc1nc(Cc2ccccc2)nc2ccccc12`, 170 pM (inactive). In the case of `CCN(Cc1cc(Cl)cc(C)c1O)Cc1c(O)ccc2ccccc12` it was 730 pM (inactive); in that of `Cc1ccc(-c2cccc(C(=O)NCc3ccccc3)n2)c2ccccc12`, 420 pM (inactive); in that of `COC(=O)c1c(C)nc2ccccc2c1-c1ccccc1`, 220 pM (inactive).

As to `CCCn1c(C)nc2c(c1=O)c1nc3ccccc3nc1n2CCC1=CCCCC1`, the PGE2 EC50 with compound was 360 pM (inactive). In the case of `O=C(Nc1cccc(Cl)c1N1CCCCC1)c1ccc2c(c1)OCCO2` it was 260 pM (inactive); in that of `CCCCOc1ccccc1NC(=O)c1scc2c1OCCO2`, 310 pM (inactive). In the case of `CCOC(=O)c1c(NC(=O)CSc2nnnn2CC)sc(C)c1C` it was 730 pM (inactive); in that of `O=C(Nc1ccccc1)c1nn(-c2cccc(C(F)(F)F)c2)ccc1=O`, 100 pM (inactive); in that of `O=C(Cc1ccccc1)Nc1ccccc1N1CCN(c2ccccc2)CC1`, 280 pM (inactive). Take `O=C(COc1ccccc1)Nc1ccccc1N1CCN(c2ccccc2)CC1`: the PGE2 EC50 with compound was 200 pM (inactive).

Regarding `CN(C)c1ncc(S(=O)(=O)c2ccccc2)c(-c2ccccc2Cl)n1`, the PGE2 EC50 with compound was 230 pM (inactive). In the case of `O=C(CSc1nc2ccccc2o1)Nc1ccccc1N1CCCCCC1` it was 530 pM (inactive); in that of `O=C(c1ccccc1O)N1N=C(c2ccccc2)CC1(O)C(F)(F)F` (centres undefined), 510 pM (inactive). The result for `NC(=O)c1sc2nc(N3CCCCC3)c3c(c2c1N)CCCC3` reads 80 pM (inactive); that for `N#Cc1sc2nc(N3CCCCC3)c3c(c2c1N)CCCC3`, 260 pM (inactive); that for `Cc1ccc(S(=O)(=O)n2c3ccc(Cl)cc3c3nc(C)sc32)cc1`, 130 pM (inactive).

Values taken from PubChem BioAssay AID1421 (Emory University Molecular Libraries Screening Center, 2008).
